Results: PubChem BioAssay (NCI)
About 79,000 compounds went through this panel and 15% of them were active in at least one assay; those are over-represented in the sample as a whole. Calls of active or inactive are those of the source. Rule as the data show it: active = growth inhibition above about 70%; inactive = the rest.

Assays:
[1] = NCI Yeast Anticancer Drug Screen. Data for the rad52 strain (AID 147);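 also: 0% = growth of vehicle-treated control cultures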; conditions: S. cerevisiae rad52 mutant growth inhibition, hits give high values
Outline: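 Measured: yeast growth inhibition. System: strain with a defined DNA damage repair alteration. Reference: vehicle-treated control cultures.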

[2] = NCI Yeast Anticancer Drug Screen. Data for the wt1 strain (AID 149);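 also: 0% = growth of vehicle-treated wt1 cultures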; conditions: S. cerevisiae wt1 strain (SPY 50644) growth inhibition, hits give high values
Outline: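 Measured: growth of wt1 yeast under compound versus vehicle treatment, reported as inhibition.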

[3] = NCI Yeast Anticancer Drug Screen. Data for the rad50EPP+ strain (AID 151);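 also: 0% = growth of vehicle-treated control cultures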; conditions: S. cerevisiae rad50 mutant strain, hits give high values
Outline: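 One strain with a rad50 alteration (rad50EPP+) was compound-treated, its growth then compared to that of vehicle controls.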

[4] = NCI Yeast Anticancer Drug Screen. Data for the rad50 strain (AID 155);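 also: 0% = growth of vehicle-only cultures of the same strain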; conditions: S. cerevisiae rad50 strain growth inhibition, hits give high values
Outline: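 Growth of the mutant yeast was measured after compound exposure and referenced to vehicle-treated cultures.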

[5] = NCI Yeast Anticancer Drug Screen. Data for the mec2-1 strain (AID 157); conditions: S. cerevisiae mec2-1 strain, hits give high values
Outline: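 Test agents were screened against the mec2-1 yeast strain, with defined DNA repair or cell cycle alteration. Growth was scored as inhibition against vehicle-only controls.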

[6] = NCI Yeast Anticancer Drug Screen. Data for the rad14 strain (AID 159);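 also: 0% = growth of vehicle-treated control cultures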; conditions: S. cerevisiae rad14 strain growth inhibition, hits give high values
Outline: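 Here, inhibition of yeast growth was measured after compound exposure, using a strain with a genetic defect in DNA damage repair and vehicle-treated cultures as the reference.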

[7] = NCI Yeast Anticancer Drug Screen. Data for the sgs1 mgt1 strain (AID 161);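 also: 0% = growth of cultures given vehicle only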; conditions: S. cerevisiae sgs1 mgt1 strain, hits give high values
Outline: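 Genetically altered yeast, compound exposure, growth inhibition relative to vehicle.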

[8] = NCI Yeast Anticancer Drug Screen. Data for the CLN2oe strain (AID 163);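 also: 0% = growth of vehicle-only control cultures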; conditions: S. cerevisiae CLN2oe strain, hits give high values
Outline: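 Here, growth inhibition in a cell-cycle-altered yeast strain after compound exposure was quantified against vehicle control growth.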

[9] = NCI Yeast Anticancer Drug Screen. Data for the cln2 rad14 strain (AID 165);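 also: 0% = growth equal to vehicle treated cultures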; conditions: S. cerevisiae cln2 rad14 strain, hits give high values
Outline: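 Growth of compound-exposed yeast (cln2 rad14 genotype) measured and expressed as inhibition relative to vehicle.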

[10] = NCI Yeast Anticancer Drug Screen. Data for the bub3 strain (AID 167); conditions: S. cerevisiae bub3 mutant strain, hits give high values
Outline: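 Whole-cell yeast assay. The mutant strain was incubated with compounds, and growth inhibition was determined by comparison with vehicle-treated cells.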

[11] = NCI Yeast Anticancer Drug Screen. Data for the wt2 strain (AID 169);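 also: 0% = growth of vehicle-treated yeast cultures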; conditions: S. cerevisiae wt2 strain growth inhibition, hits give high values
Outline: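 Genetically defined yeast strains from a DNA-repair/cell-cycle panel were used. Compound-exposed yeast growth was measured, and the inhibition was calculated relative to vehicle treatment.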

[12] = NCI Yeast Anticancer Drug Screen. Data for the mlh1 strain (AID 171);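 also: 0% = growth of vehicle-treated control cultures of the same strain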; conditions: S. cerevisiae mlh1 strain growth inhibition, hits give high values
Outline: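 Here the genetically defined yeast mutant is grown with each compound, and the extent to which its growth falls below that of vehicle-exposed cells is reported.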

[13] = NCI Yeast Anticancer Drug Screen. Data for the sgs1 strain (AID 173);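 also: 0% = growth of vehicle-only control cultures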; conditions: S. cerevisiae sgs1 mutant, hits give high values
Outline: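 Relative growth inhibition, referenced to vehicle, was determined in a yeast strain with a defined alteration affecting DNA damage repair or cell cycle control after compound exposure.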

[14] = NCI Yeast Anticancer Drug Screen. Data for the mlh1 rad18 strain (AID 175); conditions: S. cerevisiae mlh1 rad18 strain growth inhibition, hits give high values
Outline: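 In this whole-cell yeast screen, a strain with altered DNA damage repair is challenged with compound, and its growth is measured against matched vehicle-treated controls.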

[15] = NCI Yeast Anticancer Drug Screen. Data for the rad18 strain (AID 177); conditions: S. cerevisiae rad18 mutant growth inhibition, hits give high values
Outline: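 Screen uses a yeast strain with a defined lesion in DNA damage repair; compound effect is read as loss of growth compared to untreated vehicle cultures.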

[16] = at 5.0 µM (retest, dose inferred, filed as 0.5)
[17] = at 50.0 µM (retest, dose inferred, filed as 5.0)

Measured: growth inhibition

COc1ccc(CCN2C(=O)C=CC2=O)cc1OC
inactive: [1]; at 1.2 µM 13% | [1]; at 3.7 µM 37% | [2]; at 1.2 µM -1% | [2]; at 3.7 µM 7% | [2]; at 11.0 µM 62% | [3]; at 1.2 µM 7% | [3]; at 3.7 µM 50% | [4]; at 1.2 µM 4% | [4]; at 3.7 µM 18% | [4]; [16] 27% | [4]; at 11.0 µM 67% | [4]; [17] 51% | [5]; at 1.2 µM 5% | [5]; at 3.7 µM 38% | [5]; [16] 43% | [5]; [17] 42% | [6]; at 1.2 µM -10% | [6]; at 3.7 µM 3% | [6]; at 11.0 µM 63% | [8]; at 1.2 µM 17% | [8]; at 3.7 µM 33% | [10]; at 1.2 µM 15% | [10]; at 3.7 µM 43% | [11]; at 1.2 µM -21% | [11]; at 3.7 µM 5% | [11]; at 11.0 µM 48% | [12]; at 1.2 µM -19% | [12]; at 3.7 µM 4% | [12]; at 11.0 µM 53% | [13]; at 1.2 µM 1% | [13]; at 3.7 µM 5% | [13]; at 11.0 µM 38% | [14]; [16] 23% | [14]; [17] 44% | [15]; at 1.2 µM -2% | [15]; at 3.7 µM 15% | [15]; at 11.0 µM 64%
active: [1]; at 11.0 µM 79% | [1]; at 33.0 µM 99% | [1]; at 100.0 µM 99% | [2]; at 33.0 µM 99% | [2]; at 100.0 µM 99% | [3]; at 11.0 µM 82% | [3]; at 33.0 µM 96% | [3]; at 100.0 µM 98% | [4]; at 33.0 µM 98% | [4]; at 50.0 µM 83.2% | [4]; at 100.0 µM 98% | [5]; at 11.0 µM 79% | [5]; at 33.0 µM 100% | [5]; at 50.0 µM 92.3% | [5]; at 100.0 µM 100% | [6]; at 33.0 µM 99% | [6]; at 100.0 µM 99% | [7]; [16] 74% | [7]; [17] 98% | [8]; at 11.0 µM 81% | [8]; at 33.0 µM 99% | [8]; at 100.0 µM 99% | [9]; [16] 78% | [9]; [17] 99% | [10]; [16] 97% | [10]; at 11.0 µM 88% | [10]; at 33.0 µM 99% | [10]; [17] 97% | [10]; at 100.0 µM 99% | [11]; at 33.0 µM 99% | [11]; at 100.0 µM 99% | [12]; at 33.0 µM 99% | [12]; at 100.0 µM 98% | [13]; at 33.0 µM 98% | [13]; at 100.0 µM 98% | [14]; at 50.0 µM 84.4% | [15]; at 33.0 µM 98% | [15]; at 100.0 µM 98%
